Measurements reported in PubChem BioAssay (NCI).
Compounds without any hit were thinned out: in the full panel of roughly 79,000, 15% have a hit. Cut-off read from the data, not from the text of the source: active = growth inhibition above about 70%; inactive = the rest.

How the values were obtained:
[1] = NCI Yeast Anticancer Drug Screen. Data for the rad50 strain (AID 155);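 note: 0% = growth of vehicle-only cultures of the same strain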; conditions: S. cerevisiae rad50 strain growth inhibition; at 50.0 µM; active compounds read high
In short: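 Vehicle-treated cultures provide the reference for the growth inhibition reported for compound-exposed, repair-deficient yeast.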

[2] = NCI Yeast Anticancer Drug Screen. Data for the mec2-1 strain (AID 157); conditions: S. cerevisiae mec2-1 strain, at 50.0 µM, active compounds read high
In short: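 Vehicle-treated cultures served as reference for growth inhibition of compound-exposed mec2-1 yeast.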

[3] = NCI Yeast Anticancer Drug Screen. Data for the sgs1 mgt1 strain (AID 161);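 note: 0% = growth of cultures given vehicle only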; conditions: S. cerevisiae sgs1 mgt1 strain, at 50.0 µM, active compounds read high
In short: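 Test agents were incubated with a DNA-repair-mutant yeast strain. Growth was then read and compared against vehicle-treated controls.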

[4] = NCI Yeast Anticancer Drug Screen. Data for the cln2 rad14 strain (AID 165);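 note: 0% = growth equal to vehicle treated cultures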; conditions: S. cerevisiae cln2 rad14 strain, at 50.0 µM, active compounds read high
In short: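 Each compound was tested on cln2 rad14 yeast. Inhibition of growth was calculated against vehicle-exposed controls.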

[5] = NCI Yeast Anticancer Drug Screen. Data for the bub3 strain (AID 167); conditions: S. cerevisiae bub3 mutant strain, at 50.0 µM, active compounds read high
In short: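 Mutant yeast screening strain plus compound; vehicle-treated cultures serve as the 0% inhibition reference.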

[6] = NCI Yeast Anticancer Drug Screen. Data for the mlh1 rad18 strain (AID 175); conditions: S. cerevisiae mlh1 rad18 strain growth inhibition; at 50.0 µM; active compounds read high
In short: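 Vehicle-treated cultures served as the reference for growth inhibition in a yeast strain carrying DNA damage repair alterations exposed to each compound.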

Measured: growth inhibition

COc1ccc2c(c1)C(C)(C(N)=O)CCC2 (stereo unspecified)
inactive: [1] 3.25% | [2] 4.8% | [3] 3.7% | [4] 5.5% | [5] -12.2% | [6] -13.2%

CC1=C/C(=N/Nc2ccc([N+](=O)[O-])cc2[N+](=O)[O-])CC(C)(C)C1
inactive: [1] -21.3% | [2] -27.2% | [3] 18.4% | [4] -41% | [5] 3.1% | [6] 3.5%

N#CC12CC3(CCC1CCC1(C2)OCCO1)OCCO3 (stereo unspecified)
inactive: [1] -13.8% | [2] 2.65% | [3] -3.9% | [4] -6.65% | [5] 4.3% | [6] -1%

CCc1nc(N)nc(N)c1-c1ccc2nnn(O)c2c1
inactive: [1] -11.8% | [2] -7.45% | [3] -4.8% | [4] -40% | [5] 0% | [6] -3.1%

C=C1C(=O)OC2C1C(OC(=O)/C(C)=C/C)CC(O)(CCl)C1C(O)C=C(C)C21O (stereo unspecified)
inactive: [1] 33.5% | [2] 14.6% | [3] 21.6% | [4] 20.8% | [5] 10.1% | [6] -51.1%

NC(=O)C(c1ccccc1)c1ccnc2ccccc12 (stereo unspecified)
inactive: [1] 2.05% | [2] 4.5% | [3] 7.9% | [4] 8.05% | [5] 20.4% | [6] -21.2%

CCOC(=O)c1c(NCc2ccccc2)n(-c2ccccc2)c(=S)n(-c2ccccc2)c1=O
inactive: [1] 17.1% | [2] -6.8% | [3] 0.6% | [4] 32.1% | [5] 14.8% | [6] 53%

Cc1ccc(OC(=O)c2cccs2)cc1
inactive: [1] 29.6% | [2] 4.95% | [3] -11.9% | [4] -48.1% | [5] 22% | [6] 22.1%

O.O.[Cu+2].[Cu+2].[NH-]CCC(=O)[N-]C(Cc1cnc[nH]1)C(=O)O.[NH-]CCC(=O)[N-]C(Cc1cnc[nH]1)C(=O)O (stereo unspecified)
inactive: [1] -26.1% | [2] 5.8% | [3] 0.95% | [4] 31.8% | [5] 6.35% | [6] 11.8%

Nc1nc(-c2ccccc2)c(Cl)c(-c2cc(Cl)ccc2O)n1
inactive: [1] -1.45% | [2] -1.3% | [3] -10.4% | [4] 25.3% | [5] 4.25% | [6] 2.7%

O=C1CCCCC1CN1CCOCC1 (stereo unspecified)
inactive: [1] -37.5% | [2] -24.2% | [3] -5.3% | [4] -6.45% | [5] -22.1% | [6] -16.4%

CCC(=O)NC(Nc1cccc(F)c1)(C(F)(F)F)C(F)(F)F
inactive: [1] -28.5% | [2] -36.6% | [3] -20.7% | [4] 13.3% | [5] -20.9% | [6] -66.8%

O=C(/C=C/c1ccccc1)N/N=C/c1ccncc1
inactive: [1] 5.2% | [2] 24.9% | [3] 1.6% | [4] -9.2% | [5] -0.45% | [6] 11.3%

CCCCC(CC)CC#N (stereo unspecified)
inactive: [1] 6.15% | [2] -20.1% | [3] 21.1% | [4] 6.05% | [5] -4.35% | [6] 10.7%

O=[N+]([O-])c1ccc(O)c(O)c1
inactive: [1] -23.6% | [2] -1.7% | [3] -10% | [4] 12.8% | [5] 5.6% | [6] -6.85%

Cc1nc2c(c(-c3ccc(Cl)cc3)n1)Cc1c(ccc3ccccc13)O2
inactive: [1] -15.4% | [2] -5.9% | [3] -9.2% | [4] -0.1% | [5] -28.8% | [6] -19%

CC(C)=NOC(=O)Nc1cccc2c1OCO2
inactive: [1] -30.3% | [2] -19.4% | [3] -12% | [4] -14.8% | [5] -35.5% | [6] 4.25%

O=C1c2cc3ccccc3cc2NC(O)c2cccn21 (stereo unspecified)
inactive: [1] 9.4% | [2] 4.6% | [3] 1.15% | [4] 27.4% | [5] 13.4% | [6] 13.2%

CCOC(=O)C1CN(C2CCCCC2)CCC1=O (stereo unspecified)
inactive: [1] -2.45% | [2] -26.6% | [3] 4.85% | [4] -37% | [5] 1.4% | [6] -24.4%

CN(CCc1ccccn1)/[N+]([O-])=N/O (tested in a mixture with another compound)
inactive: [1] -30.8% | [2] -36.9% | [3] 4.15% | [4] 11.2% | [5] -3.35% | [6] -4.65%

O=C(O)C1C2CCC(O2)C1C(=O)Nc1cccc2cccnc12 (stereo unspecified)
inactive: [1] 15.3% | [2] 12.4% | [3] -10.2% | [4] -1.15% | [5] 22.5% | [6] 17.8%

CCCC(NC(=O)CN)C(=O)O (stereo unspecified)
inactive: [1] 14.8% | [2] 19.1% | [3] 2% | [4] -50% | [5] -29.4% | [6] 6.5%

COc1cc2ccc3c4cc5c(cc4cnc3c2cc1OC)OCO5
inactive: [1] -0.65% | [2] -3.45% | [3] -15.7% | [4] -25.9% | [5] -1.1% | [6] -16.7%

Cc1nc2ccc(N)cc2oc1=O
inactive: [1] 6.55% | [2] 15.1% | [3] 15.2% | [4] -28.9% | [5] 0.8% | [6] 9.35%

CC12CCC/C(=N\NC(N)=S)C1C(=O)NC(=O)C2 (stereo unspecified)
inactive: [1] -6.8% | [2] 2.65% | [3] -2.6% | [4] 33% | [5] 12.4% | [6] 7.15%

CN1C(=O)c2c(ccc3c2OCO3)C2C(O)Cc3cc4c(cc3C21)OCO4 (stereo unspecified)
inactive: [1] 6.85% | [2] 9.9% | [3] 21.8% | [4] 27.9% | [5] 7.15% | [6] -51%

COc1ccc(/C=C2\N=C(NN)N=C2Cl)cc1
inactive: [1] -8.2% | [2] -30.9% | [3] 4.55% | [4] 23.4% | [5] -0.35% | [6] -13.3%

CN(C)CC1CCCCCCC1=O (stereo unspecified)
inactive: [1] -6.45% | [2] 12.7% | [3] -8.55% | [4] -8.1% | [5] -8.85% | [6] 12.8%

CC1=CC(C)(C)N=C2SC(c3ccc(Cl)cc3)=NN12
inactive: [1] 15.8% | [2] 7.25% | [3] 13.2% | [4] -5.8% | [5] 13.2% | [6] 10.6%

CC12C=CC(=O)C=C1CCC1C2C(O)CC2(C)/C(=C\CO)CCC12 (stereo unspecified)
inactive: [1] -4.05% | [2] -1.75% | [3] 6.55% | [4] -15.8% | [5] 60.2% | [6] -3.35%

CC1=CC(C)(C)N=C2SC(=O)c3nc4ccccc4c(=O)n3N12
inactive: [1] 10.7% | [2] 2.35% | [3] 13.8% | [4] -11.3% | [5] 15.1% | [6] 16.6%

CC(C)N1CCN(c2ccncc2S(=O)(=O)N2CCCCC2)CC1
inactive: [1] -14.1% | [2] -23.2% | [3] -12.3% | [4] -5.5% | [5] -21.9% | [6] -30.4%

C#CC(CCC)NCCCC (stereo unspecified)
inactive: [1] 16.2% | [2] -8.95% | [3] -8.8% | [4] 3.05% | [5] -4.9% | [6] -1.95%

CC1CC(C)SC(C)S1 (stereo unspecified)
inactive: [1] -30.6% | [2] -7.95% | [3] -10.1% | [4] -87.4% | [5] -2.7% | [6] -14.8%

COc1ccc(CC2OC(C)CC(C)(C)O2)cc1 (stereo unspecified)
inactive: [1] 38.2% | [2] -12.2% | [3] 4.75% | [4] -55.8% | [5] -4.5% | [6] 37.2%

O=C1NN(c2ccccc2)C(=O)C2C3c4ccccc4C(c4ccccc43)C12 (stereo unspecified)
inactive: [1] 2.45% | [2] -6.8% | [3] 0.7% | [4] -3.3% | [5] -2.4% | [6] 2.85%

CC1=CC(N)C2CC1C2(C)C (stereo unspecified)
inactive: [1] -9.3% | [2] -17.1% | [3] -29.1% | [4] -37.6% | [5] -2.2% | [6] -1.65%

C=CCn1c(SC)nc2c(c1=O)CCCC2
inactive: [1] -34.5% | [2] -13.4% | [3] -5.4% | [4] -14.3% | [5] 7.55% | [6] -10.2%

CC(C)=CCS(=O)c1ccccc1NC1=CC(=O)CC(C)(C)C1 (stereo unspecified)
inactive: [1] -16.2% | [2] -26.1% | [3] -37.6% | [4] -7.55% | [5] -5.8% | [6] -3.55%

Cc1ccc(N)c(C(O)(C(F)(F)F)C(F)(F)F)c1
inactive: [1] -5.7% | [2] 1.5% | [3] 12.5% | [4] 15.6% | [5] 16.6% | [6] 16.6%

CN1CCCS/C1=C1/SC(=S)N(c2ccccc2)C1=O
inactive: [1] -16.8% | [2] 13.8% | [3] -5.85% | [4] -5.75% | [5] -28.1% | [6] -17.4%
